# Measurements from PubChem BioAssay AID1345085 (National Center for Advancing Translational Sciences (NCATS), 2018).
# Inconclusive results are not listed. A call without a number means that no potency is given here. A number with no mark means an inactive call. Activity calls are given as the source filed them. Calls come from the whole dose curve; as a rule, active = well fitted cell-killing curve with a large enough effect; inconclusive = small, poorly fitted or top-dose-only effect, or effect the other way; inactive = no such curve, though single readings can be large or run the other way.
# Test system: CASKI
# Assay: Confirmatory qHTS for gynecologic anti-cancer compounds from libraries of approved drugs and bioactive compounds; note: nearly all actives have a fitted effect of over 55% in size
# Settings: gynecologic cancer cell panel viability, ATPlite luminescence, 48 h; series mostly up to 57.6 µM
# Outline: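 1,000 cells/well; 16 h pre-incubation 37 C, 5% CO2; pin-transferred cpd in DMSO, 11 conc (1:3), 57.5 uM–0.977 nM; 48 h; ATPlite, 15 min RT; luminescence → IC50.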
# Potency is the fitted concentration of half-maximal effect.
SMILES,Potency,"activity change, negative = viability loss"
CN(NC(=O)CC(=O)NN(C)C(=S)c1ccccc1)C(=S)c1ccccc1,inactive,
Cc1ccc(C(=O)Nc2cccc(C(F)(F)F)c2)cc1-c1ccc2nc(NCCN3CCOCC3)ncc2c1,12.2 µM (active),
S=c1nc[nH]c2nc[nH]c12,4.85 µM (active),
Cc1cnc(Nc2ccc(OCCN3CCCC3)cc2)nc1Nc1cccc(S(=O)(=O)NC(C)(C)C)c1,19.3 µM (active),
CC[C@H](Nc1ncnc2nc[nH]c12)c1nc2cccc(F)c2c(=O)n1-c1ccccc1,,-2.62% [at 10.7 µM]
CC(C)C[C@H](NC(=O)[C@H](CCc1ccccc1)NC(=O)CN1CCOCC1)C(=O)N[C@@H](Cc1ccccc1)C(=O)N[C@@H](CC(C)C)C(=O)[C@@]1(C)CO1,9.68 µM (active),
COc1cc(Nc2ncc3c(n2)-c2ccc(Cl)cc2C(c2c(F)cccc2OC)=NC3)ccc1C(=O)O,19.3 µM (active),
CCN[C@H]1C[C@H](C)S(=O)(=O)c2sc(S(N)(=O)=O)cc21,inactive,
Cc1ccc(C(=O)N(CCCN)C(c2oc3cc(Cl)ccc3c(=O)c2Cc2ccccc2)C(C)C)cc1 (centres undefined),27.3 µM (active),
COc1ccc(CCC(=O)c2c(O)cc(O[C@@H]3O[C@H](CO)[C@@H](O)[C@H](O)[C@H]3O[C@@H]3O[C@@H](C)[C@H](O)[C@@H](O)[C@H]3O)cc2O)cc1O,inactive,
Cc1nc(Nc2n[nH]c3c2CN(C(=O)NC(CN(C)C)c2ccccc2)C3(C)C)c2sccc2n1 (centres undefined),3.06 µM (active),
NS(=O)(=O)c1ccc(Nc2nc(OCC3CCCCC3)c3[nH]cnc3n2)cc1,inactive,
CN1C(=O)C(Cc2c[nH]c3ccccc23)NC1=S (centres undefined),inactive,
Cc1cncc2cccc(S(=O)(=O)N3CCCN(C(=O)CN)C[C@@H]3C)c12,inactive,
COc1c(C)c2c(c(O)c1C/C=C(\C)CCC(=O)O)C(=O)OC2,inactive,
CN(C[C@@H]1COCCO1)S(=O)(=O)Nc1ccc2ccc3ncc(-c4cnn(C)c4)cc3c(=O)c2c1,inactive,
Cc1nc(N)sc1-c1ccnc(Nc2ccc(N3CCOCC3)cc2)n1,24.3 µM (active),

SMILES,Potency,"activity change, negative = viability loss"
C=CC(=O)Nc1cccc(Oc2nc(Nc3ccc(N4CCN(C)CC4)cc3)ncc2Cl)c1,10.9 µM (active),
C[C@@H](Oc1cc(-c2cnn(C3CCNCC3)c2)cnc1N)c1c(Cl)ccc(F)c1Cl,24.3 µM (active),
CC(=O)OC12COC1CC(O)C1(C)C(=O)C(O)C3=C(C)C(OC(=O)C(O)C(NC(=O)OC(C)(C)C)c4ccccc4)CC(O)(C(OC(=O)c4ccccc4)C21)C3(C)C (centres undefined),inactive,
CN(C)C(CCOc1cccc2ccccc12)c1ccccc1 (centres undefined),inactive,
CCN(CC)CCOc1ccc(/C(=C(\Cl)c2ccccc2)c2ccccc2)cc1,112 µM (active),
Cc1ccc(C(=O)Nc2ccc(Oc3cc4cnn(C)c4cc3-c3cn[nH]c3)c(F)c2)c(=O)n1-c1ccc(F)cc1,inactive,
COc1cc(-c2nn(C3CCC(N4CCN(C(C)=O)CC4)CC3)c3ncnc(N)c23)ccc1NC(=O)c1cc2ccccc2n1C (centres undefined),inactive,
CC(C)C[C@H](NC(=O)[C@H](Cc1ccccc1)NC(=O)c1cnccn1)B(O)O,0.0343 µM (active),
Cc1ccc(C(N)=O)cc1Nc1nccc(-c2cn(C(C)C)c3cnccc23)n1,17.2 µM (active),
Cc1nc(N)ncc1-c1nc(N2CCOCC2)c2sc(C(C)(C)O)cc2n1,0.769 µM (active),
CN[C@@H](C)C(=O)N[C@H]1CN(C(=O)CC(C)C)CC[C@H]2CC[C@@H](C(=O)NC(c3ccccc3)c3ccccc3)N2C1=O,inactive,
CC(C)[C@@H](CS(=O)(=O)C(C)C)N1C(=O)[C@@](C)(CC(=O)O)C[C@H](c2cccc(Cl)c2)[C@H]1c1ccc(Cl)cc1,inactive,
CC[C@]1(O)C[C@H]2CN(CCc3c([nH]c4ccccc34)[C@@](C(=O)OC)(c3cc4c(cc3OC)N(C=O)[C@H]3[C@@](O)(C(=O)OC)[C@H](OC(C)=O)[C@]5(CC)C=CCN6CC[C@]43[C@@H]65)C2)C1,inactive,
COC(=O)c1ccc2c(C(=Nc3ccc(N(C)C(=O)CN4CCN(C)CC4)cc3)c3ccccc3)c(O)[nH]c2c1,inactive,
Fc1cc(-c2cccc3ncc(-c4cnn(C5CCNCC5)c4)nc23)cc(F)c1CN1CCOCC1,34.3 µM (active),
CN1CCCC(n2nc(Cc3ccc(Cl)cc3)c3ccccc3c2=O)CC1 (centres undefined),inactive,
COc1cc(N2CCC(N3CCN(C)CC3)CC2)ccc1Nc1ncc(Cl)c(Nc2ccccc2S(=O)(=O)C(C)C)n1,12.2 µM (active),
